Among all 55,000 compounds or so, about 340 (0.62%) were called active. Entries that show only a call come without a potency. Inconclusive results (about 3%) are left out. Only a selection was taken, and actives are over-represented in it overall. A number with no mark means an inactive call. The call rests on the fitted dose curve; in most records, active means well fitted cell-killing curve with a large enough effect; inconclusive means small, poorly fitted or top-dose-only effect; inactive means no such curve, though single readings can be large or run the other way.
Assay: qHTS Screen for Compounds that Selectively Target Cancer Cells with p53 Mutations: Cytotoxicity of p53 Null Cells at the Permissive Temperature; further: nearly all actives have a fitted effect of over 55% in size
Settings: H1299-neo p53 null cells, ATP luminescence, 24 h, 32C; series mostly up to 46.1 µM
Excerpt: NIH Chemical Genomics Center [NCGC] NIH Molecular Libraries Screening Centers Network [MLSCN] MLSCN Grant: 1 X01 MH079844-01 Assay Submitter (PI): Dr. SUN, YI, University of Michigan NCGC Assay Overview: Synthetic Lethal Screen for Compounds to Kill Cancer Cells with p53 Mutation. Tumor suppressor gene p53 serves as a major cellular barrier against tumorigenesis. […] The goal of this screening is to identify small molecule probes that selectively kill cancer cells with mutations in p53. This screening was carried out using two lines of H1299 lung cancer cells. The H1299-p53 A138V line express a temperature sensitive p53 mutant (p53ts) in which the mutant p53 protein (A138V) is in the mutant confirmation when grown at 39C (the nonpermissive temperature) and in the wild type conformation when grown at 32C (the permissive temperature). A H1299-neo line (p53 null) grown at both 39C and 32C were used as counter-screens to filter out false positive associated with temperature shifting. The small molecular compounds that selectively target mutant p53-containing cancer cells were selected as candidate probes for further study. A cytotoxicity assay based on the measurement of ATP contents in cells was used in this screen. Concentration-responses of all the compounds in the library collection were determined in qHTS using the cell lines and temperature conditions as above.
NCGC Assay Protocol Summary: Both the H1299-p53A138V and H1299-neo cell lines were provided by Dr.Yi Sun, a PI at the University Michigan. The cells were maintained and cultured at 37C. The resuspended frozen cells were used to plate the cells in the 1536-well assay plates at a density of 600 cells per well in 5 ul medium. The assay plates with the cells were incubated at 37C for 16 to 30 hours before the experiments. The library compounds in DMSO solution were added to the cells in assay plates and incubated 24 hours at 39C (for mutant p53 conformation) or 32C (for normal p53 conformation as control). An ATP_lite assay kit (PerkinElmer) was used to determine the cell viability. Tomaxifen (100uM) was used as the positive control for cell killing. Data were normalized to the controls for basal activity (DMSO only) and 100% killing (100uM tamoxifen). AC50 values were determined from concentration-response data modeled with the standard Hill equation. P53 assay protocol: 1. Reagent; 5 uL H1299-p53A138V or H1299-neo cell cells/well 2. Time; overnight; 37C incubation 3. Compounds; 23 nL; 5.9 nM to 46 uM 4. Controls; 23 nL; Tamoxifen 100 uM 5. Time; 24 hr; 32C incubation 6. Reagent; 3 uL; ATP_Lite reagent 7. Time; 20 min; Room Temperature 8. Detection; Luminescence; Viewlux plate reader Keywords: p53, synthetic lethal, cancer, cell viability, cytotoxicity, H1299 cell line, luminescence, MLSMR, MLSCN, NIH Roadmap, qHTS, NCGC
Potency means the concentration at half of the fitted maximal effect.

Row | SMILES | Potency
1 | CCOc1ccc(C(O)Cc2nc3ccccc3n2C)cc1 (centres undefined) | inactive
2 | COc1ccc(CNC(=O)c2ccc3c(O)c(S(=O)(=O)c4ccccc4)c(=O)[nH]c3c2)cc1 | inactive
3 | COc1ccc2c(c1)Cc1sc(NC(=O)c3ccccc3Br)nc1-2 | inactive
4 | CC(C)(C)c1ccc(C(=O)NCC(=O)OCN2C(=O)c3ccccc3C2=O)cc1 | inactive
5 | CCCS(=O)(=O)Nc1cccc(-c2cn3ccsc3n2)c1 | inactive
6 | O=C(NCc1ccccc1)C(=O)NCC(c1ccco1)S(=O)(=O)c1ccc(Cl)cc1 (centres undefined) | inactive
7 | COc1cccc(CNCc2c(C(=O)O)n(Cc3ccc(C)cc3)c3cc(C)ccc23)c1OC | inactive
8 | CCOc1ccccc1CNC(=O)Nc1cn(CC(C)C)c(=O)c2ccccc12 | inactive
9 | Cc1cc(SCC(=O)NCCN2C(=O)CSC2=O)nc2ccccc12 | inactive
10 | CCOc1ccc(NC(=O)CN2CCN(CC(=O)Nc3ccc(OC)cc3)CC2)cc1 | inactive
11 | CCCc1nn2c(=O)cc(COC(=O)c3ccc(NC(=O)C(C)Oc4ccccc4)cc3)nc2s1 (centres undefined) | inactive
12 | Cc1cc(-c2ccc(C)c(S(=O)(=O)N3c4ccccc4CC3C)c2)on1 (centres undefined) | inactive
13 | Cc1ccccc1-n1c(C)cc(/C=C2\NC(=O)NC2=O)c1C | 11.2 µM (active)
14 | O=C(Cn1cnc2c(oc3ccccc32)c1=O)Nc1ccc(OC(F)(F)F)cc1 | inactive
15 | O=C(CSc1nc2ccccc2[nH]1)Nc1nc(-c2ccccc2)c(-c2ccccc2)o1 | inactive
16 | COc1ccc2oc(-c3cccc(NC(=O)CSc4ccc(Cl)cc4)c3)nc2c1 | inactive
17 | COC(=O)CSc1ccc2nnc(CCNS(=O)(=O)c3ccc(C)cc3)n2n1 | inactive
18 | COc1ccccc1Nc1c2c(nc3ccc(NC(=O)/C=C/c4cc(OC)c(OC)c(OC)c4)cc13)CCCC2 | 15.8 µM (active)
19 | Cc1nn2c(=O)cc(COC(=O)c3ccccc3NC(=O)COc3ccccc3C)nc2s1 | inactive
20 | CCOC(=O)CN1C(C(=O)c2ccccc2)=C(OC(=O)C(C)(C)C)c2ccccc2S1(=O)=O | inactive
21 | CCc1ccc(CNC(=O)C2CCN(c3nn4cc(-c5ccc(F)cc5)nc4s3)CC2)cc1 | inactive
22 | CCCCC1N2CC3([N+](=O)[O-])CN1CC([N+](=O)[O-])(C2)C3(C)C (centres undefined) | inactive
23 | N#CC1(NC(=O)COc2ccc3oc4ccccc4c3c2)CCCCC1 | inactive
24 | COc1ccc(S(=O)(=O)c2c(Nc3cccc(Cl)c3)sc(C(=O)c3ccccc3)c2N)cc1 | inactive
25 | CCCCc1nn2c(=O)cc(COC(=O)c3cccc(NC(=O)COc4ccccc4)c3)nc2s1 | inactive

Row | SMILES | Potency
26 | Cc1ccc(-n2nnnc2CNC(=O)c2ccccc2C)cc1C | inactive
27 | CCOC(=O)C1=C(c2ccccc2)Nc2ncnn2C1c1ccc(Cl)cc1 (centres undefined) | inactive
28 | COc1ccc(CNC(=O)CS(=O)Cc2nc(-c3cccc(C)c3)oc2C)cc1 (centres undefined) | inactive
29 | CCC(=O)NCc1cc(-c2nn(C)c(=O)c3ccccc23)ccc1OC | inactive
30 | CCc1nc2cccnc2n1-c1ccc(CC(=O)Nc2c(C)cccc2C)cc1 | inactive
31 | Cc1ccccc1NC(=O)c1c(NC(=O)c2ccccc2F)sc2c1CCC(C)C2 (centres undefined) | inactive
32 | Cc1cccc(N2CCN(C(=O)c3ccc(Nc4nc5ccccc5n5nnnc45)cc3)CC2)c1C | inactive
33 | CCn1c(O)c(N=NC(=O)c2cccc(S(=O)(=O)N3CCCCC3)c2)c2ccccc21 | inactive
34 | CCOc1ccc(NC(=O)c2ncoc2-c2ccco2)cc1 | 12.6 µM (active)
35 | Cc1ccc(CSc2nc3ccsc3c(=O)n2CCC(C)C)cc1 | inactive
36 | Cc1ccc(NC(=O)c2cn3c4c(ccc(Cl)c4c2=O)OC(C)C3)cc1C (centres undefined) | inactive
37 | CCOC(=O)NC(=O)CSc1nnc(SCCC(=O)O)s1 | inactive
38 | CCOC(=O)c1cc2c(=O)n3ccccc3nc2n(CCCOC)c1=NC(=O)C(C)Oc1ccccc1 (centres undefined) | inactive
39 | CCOC(=O)CSc1nc2ccc(C)cc2[nH]1 | inactive
40 | CN(C(=O)CSc1nc2ccccc2n1Cc1ccccc1C#N)c1ccccc1 | inactive
41 | CCC(C)NC(=O)c1ccccc1NC(=O)c1ccccc1N(C)S(C)(=O)=O (centres undefined) | inactive
42 | Cc1ccc(-c2nnc(SCC(=O)N/N=C/c3cccs3)n2-c2ccc(C)cc2)cc1 | inactive
43 | Cc1ccc(C(=O)Nc2ccc3[nH]c(=O)c(=O)[nH]c3c2)cc1 | inactive
44 | COc1ccc(C(=O)Nc2onc3c2CCCC3)cc1 | 7.94 µM (active)
45 | Cc1cc(C)cc(NC(=O)Cc2csc(C)n2)c1 | inactive
46 | Cc1cc(C)cc(OC(C)C(=O)Nc2nc3c(s2)CCCC3)c1 (centres undefined) | inactive
47 | COC(=O)c1cnn(-c2ccc(C(=O)Nc3ccc(OC(F)(F)F)cc3)cc2)c1N | inactive
48 | O=C(NCCc1ccccn1)c1cc(-c2ccc(Cl)cc2)nc2ccccc12 | inactive
49 | CC1CCN(C(=O)Cn2c(=O)n(-c3ccc(Cl)cc3)c(=O)c3c4c(sc32)CCC4)CC1 | inactive

— PubChem BioAssay AID903 (National Center for Advancing Translational Sciences (NCATS), 2007)
